The source of these data is PMC7826789 (International Journal of Molecular Sciences, 2021).

Assay [1] concerns BTK.
The test system of assay [2] is BUB1.
Assay [3] deals with CDK12.
The test system of assay [4] is CDK13.
In assay [5] the test system is CDK9.
The subject of assay [6] is CDK19.
Assay [7] relates to CDK8.
The test system of assay [8] is CDK3.
The subject of assay [9] is CDK7.

`C=CC(=O)Nc1cc(-n2c(=O)ccc3cnc4ccc(-c5ccc(NS(C)(=O)=O)cc5)cc4c32)ccc1C` [BMX-IN-1]: the Kinases covered result in assay [1] is listed as “BTK”. Take `COc1cc2ncnc(Nc3ccc(F)c(Cl)c3)c2cc1O[C@H]1CC[C@H](N)CC1` [BIBW3133BS]: in assay [2], the Kinases covered entry was “BUB1”. `C#Cc1cccc(Nc2ncnc3cc(OC)c(OC4CCN(C)CC4)cc23)c1` [BI00007366]: the Kinases covered entry in [2] was “BUB1”. For the molecule `CN(C)C/C=C/C(=O)Nc1ccc(C(=O)N2CCC[C@@H](Nc3ncc(Cl)c(-c4c[nH]c5ccccc45)n3)C2)cc1` [THZ531], the values for the Kinases covered entry in [3] and in assay [4] were “CDK12” and “CDK13”, respectively. Take `COC[C@@H](C)N[C@H]1CC[C@H](Nc2cc(-c3cccc(NCC4(C#N)CCOCC4)n3)c(Cl)cn2)CC1` [NVP-2]: the results for the Kinases covered entry in [4] and in assay [5] were “CDK13” and “CDK9”, respectively. Turning to `Cn1ncc2cc(-c3cnc(N)c(Cl)c3N3CCC4(CCNC4=O)CC3)ccc21` [CCT251921], the Kinases covered result in assay [6] is “CDK19”; in [7] it was “CDK8”. On to `Cn1cc(-c2ccc(-c3cncc(Cl)c3N3CCC4(CCNC4=O)CC3)cc2)cn1` [CCT251545], for which the Kinases covered entry in assay [6] is given as “CDK19”; in assay [7] it was “CDK8”. Consider `CC(C)COC(=O)c1ccc2c(c1)/C(=C/Nc1ccc(S(N)(=O)=O)cc1)C(=O)N2` [GW416981X], for which the Kinases covered result in [8] is recorded as “CDK3”.

With `CN(C)C/C=C/C(=O)Nc1ccc(C(=O)Nc2cccc(Nc3ncc(Cl)c(-c4c[nH]c5ccccc45)n3)c2)cc1` [THZ1], in assay [9], the Kinases covered entry is given as “CDK7”.

For the molecule `CCC(NN(C)C)=C1C(=O)Nc2ccc(C(C)=O)cc21` [BI00036838], the Kinases covered result in [9] is recorded as “CDK7”.
